According to PubChem BioAssay AID588346 (National Center for Advancing Translational Sciences (NCATS), 2011):
Records with an inconclusive call do not appear. Unmarked numbers belong to inactive results. Calls follow the shape of the dose curve; as a rule, active = well fitted curve in the direction sought with a large enough effect; inconclusive = small, poorly fitted or top-dose-only effect, or another doubt; inactive = no such curve, though single readings can be large or run the other way.

Experiment: qHTS Assay for Inhibitors of Histone Lysine Methyltransferase G9a: Hit Confirmation in b-rIgG Counterscreen
Details: AlphaScreen b-rIgG bead counterscreen, signal interference; series mostly up to 55.7 µM; activity change, negative = inhibition: at the top concentration
Excerpt: Methylated lysines, on the N-terminal tails of histone proteins serve as epigenetic markers to recruit factors that can then modify local chromatin structure to lead to functional consequences. G9a and other members of the SUV39 family of the SET domain-containing superfamily of histone lysine methyltransferases (HMT) have been identified to specifically methylate Lys9 of histone H3 (H3K9). G9a catalyzes the mono- and di-methylation of H3K9 in mammalian euchromatic regions, where the resulting H3K9me2 is indicative of transcriptional repression. […] The inhibition of G9a will result in transcriptional activation and work synergistically with DNA methyltransferase and histone deacetylase inhibitors, to kill cancer cells. This qHTS assay for identification of G9a inhibitors is a chemiluminescence based AlphaScreen (PerkinElmer). Methylation of biotinylated-histone peptide is measured through specific antibody-based detection, in conjunction with streptavidin-coated donor and anti-IgG antibody-coated acceptor beads. The method is particularly well suited for detection of inhibitors acting by the desired histone peptide competitive mechanism and is applicable to testing other HMTs. Although AlphaScreen has significant advantages with its utility in a variety of epigenetic target assays, the primary screening data provided in this deposition should be used with caution due to the prevalence of screening artifacts. Because an AlphaScreen counterscreen is highly recommended to be run against any putative actives to eliminate non specific artifacts, this assay was used as a counterscreen. Quinn et al. A chemiluminescence-based method for identification of histone lysine methyltransferase inhibitors. Mol Biosyst 6(5): 782-8. 2010. PMID: 20567762 [2] Baell,Holloway. New substructure filters for removal of pan assay interference compounds (PAINS) from screening libraries and for their exclusion in bioassays. J Med Chem. 53(7):2719-40. 2010. PMID: 20131845 NIH Chemical Genomics Center [NCGC] NIH Molecular Libraries Probe Production Network [MLPCN] MLPCN Grant: MH084681-02 Assay Submitter (PI): Structural Genomic Consortium - Toronto, Peter Brown
Biotinylated rabbit-IgG (b-rIgG) (Santa Cruz Biotechnology, Inc., Santa Cruz, CA) was added to 1,536-well plates in a 3 uL dispense. Compounds were added in a 23 nL pin-transfer step, and plates were incubated at room temperature for 15 min. Streptavidin-coated donor and anti-rIgG acceptor AlphaScreen beads were added (1 uL) for final concentrations of 20 ug/mL each bead and 1 nM b-rIgG, and plates read on the Envision after a 15 min incubation at room temperature in the dark.

| Structure (SMILES) | activity change, negative = inhibition |
| --- | --- |
| C/C=C/c1ccc(OCC(=O)OCC(=O)NC2CC2)c(OC)c1 | -10.2% |
| O=C(N/N=C/c1ccccn1)c1cc(-c2ccc(Cl)cc2)nc2ccccc12 | 15.7% |
